Sampled rows, rich in hits. Any-hit rate of the full collection: about 4.5%.
Efflux pump mplx: inhibitors of Candida efflux pumps in yeast, primary screen, S. cerevisiae, Nile Red, multiplex | inhibition, % at 10 µM | actives 0.44% (n = 330,000) | S. cerevisiae Candida pump triplex | AID 485275, 2010;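 active means plate passing quality check with inhibition over a set limit, or well fluorescence over plate mean plus 4 SD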;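 further: Nile Red retained in pooled yeast measured as flow cytometry median fluorescence; 0% = buffer negative control and 100% = Enniatin B positive control; higher means more Nile Red kept so more efflux inhibition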
Rce1 inh: yeast Rce1p protease inhibitors, primary screen, biochemical, fluorescence, cell-free homogeneous. actives 0.27% (n = 290,000). CAAX prenyl protease 2 (Saccharomyces cerevisiae (strain ATCC 204508 / S288c)), Q03530. yeast membranes, quenched prenylated peptide cleavage fluorescence. calls only;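 active means fall in fluorescence gain of 50% or more versus controls, with final raw signal at or below 3038400; inconclusive means same 50% fall but final raw signal above 3038400; inactive means fall in fluorescence gain under 50%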;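 further: plate controls were neutral control wells for no effect and wells lacking membranes for full effect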
Target sequence (Q03530 whole entry, looked up): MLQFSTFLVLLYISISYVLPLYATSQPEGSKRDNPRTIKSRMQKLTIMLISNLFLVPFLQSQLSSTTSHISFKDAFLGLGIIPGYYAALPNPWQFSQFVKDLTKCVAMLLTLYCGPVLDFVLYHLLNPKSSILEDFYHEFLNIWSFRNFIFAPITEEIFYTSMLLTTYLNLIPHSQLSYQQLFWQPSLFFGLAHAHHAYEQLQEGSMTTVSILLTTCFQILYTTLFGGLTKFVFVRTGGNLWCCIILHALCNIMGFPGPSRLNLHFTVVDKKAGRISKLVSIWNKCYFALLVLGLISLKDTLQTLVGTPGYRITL
GRK2 inh: compounds blocking aptamer binding on GRK2 – biochemical, human GRK2, bead flow cytometry, HTS, primary screen; AID 488847, 2010; FAM-aptamer displacement from GRK2; actives 0.59% (n = 330,000); Beta-adrenergic receptor kinase 1 (Homo sapiens), P25098; inhibition of aptamer binding, % at 10 µM;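 active means inhibition of aptamer binding above 40%, roughly 3 SD of noise, on plates passing a quality check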;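 further: median bead fluorescence of bound FAM aptamer so fluorescent compounds give negative values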
ALR H2O2 inh: inhibitors of human ALR sulfhydryl oxidase, primary screen, biochemical, H2O2 detection, HRP-luminol luminescence, single point; FAD-linked sulfhydryl oxidase ALR (Homo sapiens), P55789; purified ALR, DTT oxidation; inhibition, % (concentration not given with the values); actives 3.8% (n = 290,000); AID 485317, 2010;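 active means mean replicate inhibition above about 79%, with every replicate also reaching it, limit read from the data; inconclusive means only one of the two criteria met; inactive means mean below limit and not every replicate reaching it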
Target sequence (P55789 whole entry, looked up): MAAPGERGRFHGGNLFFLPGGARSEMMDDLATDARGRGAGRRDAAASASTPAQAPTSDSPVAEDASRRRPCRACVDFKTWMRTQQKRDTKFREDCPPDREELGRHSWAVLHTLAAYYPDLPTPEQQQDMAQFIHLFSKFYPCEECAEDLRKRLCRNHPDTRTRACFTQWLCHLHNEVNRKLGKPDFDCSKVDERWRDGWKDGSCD
HDAC3 inhib: HDAC3 deacetylase inhibitors, primary screen, biochemical, fluorescence, cell-free homogeneous | inhibition, % at 8.3 µM | Histone deacetylase 3 (Homo sapiens), O15379 | recombinant HDAC3, fluorogenic peptide/trypsin coupled | AID 2718, 2010 | actives 0.15% (n = 320,000); in the data active means inhibition above about 26%, passing the limit was not always enough; inconclusive means no clear call, values can overlap the other calls
Rtt109 Vps75: inhibitors of C. albicans Rtt109/Vps75 HAT, primary screen, biochemical, ThioGlo CoA-SH fluorescence, plate reader. Histone acetyltransferase RTT109 (Candida albicans (strain SC5314 / ATCC MYA-2876)), …. purified Rtt109/Vps75, 4 h. inhibition, % at 34.9 µM. actives 0.16% (n = 330,000). AID 540336, 2011;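 active means inhibition of at least 50% in every replicate; inconclusive means best replicate reaches 50% inhibition but some replicates fall short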
* hit, by the source's call; i = inactive; u = inconclusive; x = not tested or not shown; + = active, no number.

SMILES	Efflux pump mplx	Rce1 inh	GRK2 inh	ALR H2O2 inh	HDAC3 inhib	Rtt109 Vps75
Cc1ccc(/C=N/Nc2cccc(C(=O)O)c2)s1	0	i	3	98*	8	8
CCn1c(SCc2ccc(C(=O)Nc3nccs3)cc2)nnc1-c1ccc(NC(C)=O)cc1	0	i	3	99*	-1	6
COc1ccc(C2=NS(=O)(=O)N(C)C(C(=O)Nc3ccc(C(C)=O)cc3)=C2)cc1OC	0	i	3	-1	11	20
COc1ccc(/C=C2/N=C3CCCCCN3C2=O)cc1	0	i	4	-2	1	12
COc1cnc(SCc2ccc(Cl)cc2)nc1Cl	0	i	0	98*	-3	-4
CCN(Cc1ccccc1)S(=O)(=O)c1ccc(C(=O)N(CCCN(C)C)c2nc3c(C)c(C)ccc3s2)cc1	0	+	0	-11	5	2
CCOc1ccc(Oc2c(/C=N/NC(N)=O)c(C)nn2-c2ccccc2)cc1	0	i	0	-4	6	9
CC1CCCN(CCC(=O)c2ccc(Br)cc2)C1 (stereo not drawn)	0	x	0	99*	-1	5
CCOC(=O)N/N=C/c1ccc(N2CCOCC2)s1	0	i	0	99*	-2	10
O=C(NCCNC(=O)c1ccccc1Br)c1cccnc1	0	i	0	2	-6	-2
NCC(O)CN(c1ccccc1)c1ccccc1 (stereo not drawn)	0	i	0	99*	8	6
Cc1ccc(C(=O)NCC(=O)OC(C)C(=O)Nc2ccc(N(C)C)cc2)cc1C (stereo not drawn)	0	i	0	99*	17	10
CCc1nc(Nc2ccc(N3CCN(C(C)=O)CC3)cc2)c2oc3ccccc3c2n1	0	+	4	96*	4	7
COc1ccc(-c2cc(C(F)(F)F)n3nc(C(=O)Nc4cc(C)on4)cc3n2)cc1OC	0	i	2	-14	-9	7
C[C@]12CC[C@@H]3c4cc(O)c(O)cc4CC[C@H]3[C@@H]1CC[C@@H]2O	0	i	2	72	-3	123*
O=C(CNC(=O)c1ccccc1)NCC(=O)OCC(=O)c1ccc([N+](=O)[O-])cc1	0	i	11	97*	4	-3
COc1ccc(/C(N)=N/OC(=O)Cc2cccs2)cc1	0	i	0	-30	3	-6
CCN1CCc2c(OCc3ccc(C)cc3)cccc2C1=O	0	i	1	5	-3	-3
Cc1ccc2c(c1)C1(C(=O)N2)N2CCCC2C(C(=O)c2ccc3ccccc3c2)C12C(=O)Nc1ccccc12 (stereo not drawn)	x	i	x	x	x	1
CN(CC(=O)Nc1ccc(Cl)c(Cl)c1)C(=O)CC1OC(=O)c2ccccc21 (stereo not drawn)	0	i	0	-3	-5	4
N#Cc1c2ccc(O)cc2n2ccccc12	0	i	2	11	-5	-65
Cc1cccc(CS(=O)(=O)c2ncc(Cl)c(C(=O)Nc3c(C)cccc3C)n2)c1	0	i	0	98*	x	3
O=C(Cc1ccc2c(c1)OCCO2)Nc1cc(C(F)(F)F)ccc1N1CCOCC1	x	x	x	x	x	5
Cc1ccc(OC(=O)COc2ccccc2C)c(-n2nc3ccccc3n2)c1	0	i	0	96*	1	-7
CCN1C(=O)c2ccc(C(=O)Nc3ccc(O)cc3C)cc2C1=O	0	i	0	99*	1	-5
SMILES	Efflux pump mplx	Rce1 inh	GRK2 inh	ALR H2O2 inh	HDAC3 inhib	Rtt109 Vps75
COc1cccc(CN2CCC(n3nccc3NC(=O)CCOc3ccccc3)CC2)c1O	1	i	0	94*	1	-1
COc1ccc(S(=O)(=O)Nc2cccc3c2O[C@H](CN(C)S(=O)(=O)c2ccccc2)[C@@H](C)CN([C@H](C)CO)C3=O)cc1	0	x	5	0	-2	4
O=C(O)c1cccc(Cn2c(Cl)c(/C=N/Nc3ccccc3)sc2=O)c1	0	i	1	100*	-1	-8
CCOc1ccc(NC(=O)CN(C)C(=O)c2cc([N+](=O)[O-])ccc2Sc2ccccc2)cc1OCC	x	x	x	x	x	11
CC(=O)c1ccc(NC(=O)COC(=O)c2nc(Cl)ccc2Cl)cc1	0	i	1	3	-5	-3
Cc1ccc(C(=O)OCC(=O)c2ccc(S(=O)(=O)N3CCCCC3)cc2)o1	0	i	5	-7	10	-4
COc1ccc(C(=O)Nc2cccc(-c3ccc(N4CCOCC4)nn3)c2)cc1OC	0	i	5	x	4	11
O=C(NCc1ccncc1)C(=O)NCC(c1ccco1)N1CCN(c2ccccc2)CC1 (stereo not drawn)	0	i	0	99*	-1	-2
Nc1ccc2c(c1)N1CCN=C1S2	0	i	0	88*	3	1
COc1cc(/C=C/C(=O)OCC(=O)N2CC3(C)CC2CC(C)(C)C3)ccc1O (stereo not drawn)	0	i	0	99*	1	3
COc1ccccc1N1CCN(C(=O)C(C)NC(=O)c2cccc([N+](=O)[O-])c2)CC1 (stereo not drawn)	0	i	0	x	4	7
COc1cc(C#N)c(N=C(SCC#N)N2CCOCC2)cc1OC	0	i	1	98*	1	20
CCOC(=O)C1CCN(C(=O)COc2ccc(S(=O)(=O)N3CCCC3)cc2C)CC1	0	i	0	-15	-4	5
O=C(O)C1C(c2ccccc2)c2ccccc2C(O)C1CO (stereo not drawn)	x	x	x	x	x	-15
COc1ccc(CCn2c(C)cc(C(=O)COC(=O)c3ccc(NC(=O)CC#N)cc3)c2C)cc1	0	i	0	-14	4	8
COc1ccc(OC)c(Nc2nc(=O)c3cccnc3s2)c1	x	x	x	x	x	112*
CC1=C(C(=O)OCc2ccccc2)C(c2ccc(-c3ccccc3)cc2)NC(=O)N1CCCC(=O)O (stereo not drawn)	x	+	x	29	0	x
O=C(c1ccccc1)c1ccc2cc(O)ccc2c1	0	i	67*	99*	2	x
O=C(O)C1CCc2sc3[nH]c(=S)n(-c4ccccc4)c(=O)c3c21 (stereo not drawn)	0	i	3	1	9	105*
COc1ccc(CN2CCNC(=O)C2CC(=O)N(C)Cc2nc(C)cs2)c(OC)c1 (stereo not drawn)	0	i	0	-12	-6	19
COc1ccc(N(CC(=O)N/N=C(\C)c2ccc(OC)c(OC)c2)S(=O)(=O)c2ccccc2)cc1	0	i	2	-2	0	-10

Screening data as filed in PubChem.
